Among the data in PubChem BioAssay AID1729 (National Center for Advancing Translational Sciences (NCATS), 2009) are outcome values, retold here.

This test deals with Epidermal growth factor receptor (Homo sapiens) (UniProt P00533). The experiment in a line: Assay for Inhibitors of the ERK Signaling Pathway using a Homogeneous Screening Assay: EGFR T790M Kinase Inhibition. From the text:
qHTS Assay for Inhibitors of the ERK Signaling Pathway using a Homogeneous Screening Assay
NIH Chemical Genomics Center [NCGC]
NIH Molecular Libraries Screening Centers Network [MLSCN]
Assay Submitter (PI): Dr. Wei Zheng, NCGC/NIH
The Ras/extracellular-signal-regulated kinase (ERK) mitogen activated protein (MAP) kinase signaling pathway (ERK1/2 cascade) plays is a key role in transmitting signals from the cell surface to the nucleus (Nishida and Gotoh 1993; Chang and Karin, 2001). The cascade is initiated by the small G-protein Ras, which recruits Raf […], where activation occurs. Alternatively, this pathway can be activated by elevating intracellular cAMP.
Activation of the ERK pathway is essential in increased cell division and cell survival. Sustained and constitutive activation of the ERK pathway, however, has been linked to uncontrolled cell proliferation, increased cell survival, and tumor progression. Thus, the ERK has been as an attractive target for cancer chemotherapy in the past few years (Sebolt-Leopold and Herrera, 2004). […]
The HTRF kinase assay (components supplied as kit by Cisbio) was chosen for the EGFR and EGFR mutant enzyme assays that applied the time resolved fluorescence resonance energy transfer (TR-FRET) principle. […]

The structures appear in SMILES notation. Records with an inconclusive call do not appear. Active and inactive are the calls of the source. The call rests on the fitted dose curve; in most records, active means well fitted curve in the direction sought with a large enough effect; inconclusive means small, poorly fitted or top-dose-only effect, or effect the other way, or another doubt; inactive means no such curve, though single readings can be large or run the other way.

Epidermal growth factor receptor (Homo sapiens), sequence (P00533 whole entry T790M, looked up): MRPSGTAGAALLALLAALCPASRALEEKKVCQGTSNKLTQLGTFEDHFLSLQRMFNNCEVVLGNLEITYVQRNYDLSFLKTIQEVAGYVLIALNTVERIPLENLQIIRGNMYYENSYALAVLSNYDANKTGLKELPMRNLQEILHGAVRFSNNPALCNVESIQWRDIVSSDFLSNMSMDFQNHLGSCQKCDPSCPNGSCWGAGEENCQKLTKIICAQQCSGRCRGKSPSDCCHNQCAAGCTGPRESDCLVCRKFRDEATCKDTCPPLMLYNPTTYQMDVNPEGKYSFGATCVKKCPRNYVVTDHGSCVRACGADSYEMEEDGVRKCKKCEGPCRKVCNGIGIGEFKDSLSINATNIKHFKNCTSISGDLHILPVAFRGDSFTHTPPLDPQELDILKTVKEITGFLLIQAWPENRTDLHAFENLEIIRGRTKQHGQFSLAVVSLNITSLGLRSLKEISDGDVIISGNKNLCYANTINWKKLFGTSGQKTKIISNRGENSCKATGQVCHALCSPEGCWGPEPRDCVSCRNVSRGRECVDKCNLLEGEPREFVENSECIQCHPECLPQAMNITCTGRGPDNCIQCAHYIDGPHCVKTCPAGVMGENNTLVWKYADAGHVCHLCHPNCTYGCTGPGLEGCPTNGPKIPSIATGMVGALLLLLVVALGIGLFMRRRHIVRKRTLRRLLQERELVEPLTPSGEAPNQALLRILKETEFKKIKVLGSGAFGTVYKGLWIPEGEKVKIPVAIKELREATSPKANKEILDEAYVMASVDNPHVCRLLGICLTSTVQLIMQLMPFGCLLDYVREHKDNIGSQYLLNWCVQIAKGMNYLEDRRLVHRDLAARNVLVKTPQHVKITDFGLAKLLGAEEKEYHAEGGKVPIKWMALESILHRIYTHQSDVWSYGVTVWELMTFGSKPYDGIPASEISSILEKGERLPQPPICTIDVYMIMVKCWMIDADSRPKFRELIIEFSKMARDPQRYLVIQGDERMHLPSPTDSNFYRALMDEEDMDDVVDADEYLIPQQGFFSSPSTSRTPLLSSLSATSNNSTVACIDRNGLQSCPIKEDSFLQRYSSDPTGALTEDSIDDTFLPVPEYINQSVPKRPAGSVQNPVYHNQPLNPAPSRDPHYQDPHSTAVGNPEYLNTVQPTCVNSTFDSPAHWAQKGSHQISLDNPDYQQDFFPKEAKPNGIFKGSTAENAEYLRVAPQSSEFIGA

Consider `Cc1nc2c(=O)n(C)c(=O)nc-2n(C)n1`, for which the outcome was inactive.
The entry for `CCn1nc(-c2ccccc2)nc2c(=O)n(C)c(=O)nc1-2` is “inactive”.
